Here are results for 18 compounds from PubChem BioAssay (NCATS).

A short description of assay [1]: Drug repurposing screens with cells derived from glioblastoma tumor samples (AID 1345199). For activity, negative = cell killing: % is set by controls: 0 for no effect and ±100 for the full control effect. Note: nearly all actives have a fitted effect of over 40% in size. Note: potency is the fitted concentration of half-maximal effect. The following applies: GBM patient neurospheres viability, ATP luminescence, 48 h. In short, it runs like this: (§1)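 Four patient lines of CD133+ GBM neurospheres were screened at several concentrations; hits were retested in those lines plus three slower-growing GBM lines, using 48-hour treatment and ATP-based viability.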

For the next assay, the system named is astro (control astrocytes). The assay is described as above. The following applies: viability, ATP luminescence, 48 h; series mostly up to 45.9 µM. In a few lines:
as §1

Assay [2] deals with Nuclear receptor subfamily 1 group I member 2 (Rattus norvegicus) (UniProt Q9R1A7). The experiment in a line: qHTS assay for small molecule activators of the rat pregnane X receptor (rPXR) signaling pathway (AID 651751; call rule not given here; note: 0% is about no effect). The following applies: rPXR reporter cells, luciferase (One-Glo), 24 h.
The nature of assay [3]: qHTS assay for small molecule activators of the human pregnane X receptor (PXR) signaling pathway (AID 720659; call rule not given here; note: 0% is about no effect). Particulars: DPX-2 HepG2 CYP3A4-luciferase, 24 h; series mostly up to 92.3 µM.
The mark [4] stands for this setting: at 20 µM (top of the series), tumour line C.
[5] abbreviates: at 21.2 µM (top of the series), tumour line B.
Where [6] appears, read: at 21.2 µM (top of the series), tumour line D.
[7] abbreviates: at 21.3 µM (top of the series), tumour line A.
[8] abbreviates: at 45.9 µM (top of the series), tumour line B.
The mark [9] stands for this setting: at 45.9 µM (top of the series), tumour line D.
Where [10] appears, read: at 46.1 µM (top of the series), tumour line C.
The mark [11] stands for this setting: at 46 µM (top of the series), tumour line A.

SMILES strings stand for the structures. “And” between values parts separate entries of the source, which are not always exact repeats. Equal entries are not always repeated. Values without a mark were called inactive. Records with an inconclusive call do not appear. The source holds several records for some structures; these can differ, active in one and inactive in another. The source made the active and inactive calls. Unless noted, calls come from the whole dose curve; as a rule, active = well fitted inhibition curve with a large enough effect; inconclusive = small, poorly fitted or top-dose-only effect; inactive = flat fitted curve, though single readings scatter.

Nuclear receptor subfamily 1 group I member 2 (Rattus norvegicus), sequence (Q9R1A7 whole entry, looked up): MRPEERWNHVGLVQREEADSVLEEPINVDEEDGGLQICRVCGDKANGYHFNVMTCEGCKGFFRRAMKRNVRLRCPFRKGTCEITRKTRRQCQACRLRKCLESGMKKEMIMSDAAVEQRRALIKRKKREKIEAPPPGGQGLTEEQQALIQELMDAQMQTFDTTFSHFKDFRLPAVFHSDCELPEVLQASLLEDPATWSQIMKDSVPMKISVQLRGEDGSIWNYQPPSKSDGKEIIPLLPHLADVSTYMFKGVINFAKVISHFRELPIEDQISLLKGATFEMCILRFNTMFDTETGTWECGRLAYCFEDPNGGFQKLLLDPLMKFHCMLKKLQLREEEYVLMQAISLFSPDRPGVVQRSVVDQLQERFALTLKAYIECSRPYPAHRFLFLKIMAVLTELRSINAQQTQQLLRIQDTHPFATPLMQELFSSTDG

Regarding `C[N+]1([O-])[C@@H]2CC[C@H]1CC(OC(=O)C(CO)c1ccccc1)C2` (stereo not given in full), the activity, negative = cell killing is -19.4% in assay [1] (setting [4]); -4.66% in assay [1] (setting [5]); -20.9% in assay [1] (setting [6]); -44.8% in assay [1] (setting [7]); -7.07% in assay [1] (setting [8]); 8.25% in assay [1] (setting [9]). For the same compound, the activity, negative = cell killing in assay [1] (setting [10]) was 21.1%. For the same compound, in the assay on astro, the Potency entry was “inactive”.
In the case of `C[C@H]1CC[C@]2(NC1)O[C@H]1C[C@H]3[C@@H]4CC[C@H]5C[C@@H](O)CC[C@]5(C)[C@H]4CC[C@]3(C)[C@H]1[C@@H]2C`, the activity, negative = cell killing in assay [1] (setting [8]) is -14.5%; in assay [1] (setting [9]), -28.2%; in assay [1] (setting [10]) it was -9.91%. Further, the Potency in assay [1] (tumour line A) was 8.91 µM (active). For the same compound, the Potency result in the assay with astro was “inactive”.
For the compound `Cc1ccccc1-n1c(C)nc2ccccc2c1=O`, the activity, negative = cell killing in assay [1] (setting [8]) is -8.69%; in assay [1] (setting [9]) it was -13.3%; in assay [1] (setting [10]), -24.2%; in assay [1] (at 91.6 µM (top of the series), tumour line B), -8.55%; in assay [1] (at 91.6 µM (top of the series), tumour line D) it was -15.5%; in assay [1] (at 99.2 µM (top of the series), tumour line C) it was -4.7%. The Potency in assay [1] (tumour line A) was 44.7 µM (active). Further, the Potency result in the assay with astro was “inactive”.
For `CC(C)(O)[C@@H]1[C@H]2OC(=O)[C@@H]1[C@]1(O)C[C@H]3O[C@]34C(=O)O[C@H]2[C@]14C`, the activity, negative = cell killing in assay [1] (setting [8]) is -2.1% and -10.8%; in assay [1] (setting [9]), 11.7% and -21%; in assay [1] (setting [11]) it was -37.4% and -27.2%; in assay [1] (setting [10]), -9.46% and -22%. Further, in the assay on astro, the Potency entry is “inactive”.
For the compound `CN(C)[C@@H]1C(=O)C(C(N)=O)=C(O)[C@@]2(O)C(=O)C3=C(O)c4c(O)ccc(Cl)c4[C@@](C)(O)[C@H]3C[C@@H]12`, the activity, negative = cell killing in assay [1] (setting [4]) is -1.9%; in assay [1] (setting [5]) it was -17.1%; in assay [1] (setting [6]), 7.37%; in assay [1] (setting [7]), -17.5%. Also, in the assay on astro, the Potency result was “inactive”.
On to `C[C@@H](CO)NC(=O)[C@@H]1C=C2c3cccc4[nH]cc(c34)C[C@H]2N(C)C1`, for which the activity, negative = cell killing is -4.28% in assay [1] (setting [8]), -4.71% in assay [1] (setting [9]), -21.2% in assay [1] (setting [11]) and 15.8% in assay [1] (setting [10]). In addition, in the assay with astro, the Potency entry was “inactive”.
In the same order, the values of `[S]=[Sb](=[S])[S][Sb](=[S])=[S]` are -4.98%, -5.67%, -28.3%, -1.84% and “inactive”.
As for `NCC[C@H](O)C(=O)N[C@@H]1C[C@H](N)[C@@H](O[C@H]2O[C@H](CN)[C@@H](O)[C@H](O)[C@H]2N)[C@H](O[C@@H]2O[C@H](CO)[C@@H](O)[C@H]2O)[C@H]1O`, the activity, negative = cell killing in assay [1] (setting [4]) was -6.64%; in assay [1] (setting [5]) it was -8.33%; in assay [1] (setting [6]), -11.1%; in assay [1] (setting [7]), -21.7%. For the same compound, the Potency entry with astro was “inactive”.
For the compound `Clc1ccc(Cl)cc1`, the activity, negative = cell killing in assay [1] (setting [8]) was -3.79%; in assay [1] (setting [9]) it was -0.0641%; in assay [1] (setting [11]), -16.3%; in assay [1] (setting [10]), -0.658%. Further, the Potency entry with astro was “inactive”.
On to `Clc1ccccc1Cl`, for which the activity, negative = cell killing in assay [1] (setting [8]) is -2.22%; in assay [1] (setting [9]), -8.63%; in assay [1] (setting [11]), -3.16%; in assay [1] (setting [10]), -0.0025%. For the same compound, the Potency entry in the assay with astro is “inactive”. The max response in assay [2] is 6.34%. Further, in assay [3], the result was inactive.
Turning to `CCN(CC)C(=O)/C(Cl)=C(\C)OP(=O)(OC)OC`, the activity, negative = cell killing in assay [1] (setting [8]) is 1.79%; in assay [1] (setting [9]), -19.8%; in assay [1] (setting [11]), -32%; in assay [1] (setting [10]), 1.99%. The Potency result in the assay with astro was “inactive”.
With `C[C@]12C[C@H]3S[C@H]3C[C@@H]1CC[C@@H]1[C@@H]2CC[C@]2(C)[C@@H](O)CC[C@@H]12`, the results for the activity, negative = cell killing in assay [1] (setting [4]), in assay [1] (setting [5]) and in assay [1] (setting [6]) were -0.246%, -21.3% and -16.8%, respectively. Moreover, in assay [1] (tumour line A), the Potency is 14.1 µM (active). Further, the Potency entry with astro is “inactive”.
Take `O=S(=O)(O)c1cc(O)ccc1O`: the activity, negative = cell killing is 0.614% in assay [1] (setting [4]), -13.4% in assay [1] (setting [5]), -2.62% in assay [1] (setting [6]) and -30% in assay [1] (setting [7]). For the same compound, in the assay with astro, the Potency entry is “inactive”.
As to `CCNC(C)Cc1cccc(C(F)(F)F)c1` (stereo not given), the activity, negative = cell killing in assay [1] (setting [8]) was -2.98%; in assay [1] (setting [9]), -5.81%; in assay [1] (setting [11]) it was -19.5%; in assay [1] (setting [10]), -4.96%. Further, the Potency result with astro is “inactive”.
Regarding `CCNCC(O)c1cccc(O)c1` (stereo not given), the activity, negative = cell killing was 5.83% in assay [1] (setting [4]), -15.1% in assay [1] (setting [5]), -23% in assay [1] (setting [6]) and -30.1% in assay [1] (setting [7]). In addition, in the assay on astro, the Potency result is “inactive”.
In the case of `CNc1ccc(C(=O)CC(O)CCC(C)C2OC(=O)CC(O)CC(=O)CC(O)CC(O)CC(O)CC(O)CC3(O)CC(O)C(C(=O)OC)C(CC(O[C@@H]4O[C@H](C)[C@@H](O)[C@H](N)[C@@H]4O)/C=C/C=C/C=C/C=C/C=C/C=C/C=C/C2C)O3)cc1` (stereo not given in full), the activity, negative = cell killing is -16.2% in assay [1] (setting [8]), 9.06% in assay [1] (setting [9]), -20.9% in assay [1] (setting [11]) and -13.4% in assay [1] (setting [10]). In the assay on astro, the Potency result is “inactive”.
As for `CCOC(=O)c1ccccc1C(=O)OCC`, the activity, negative = cell killing in assay [1] (setting [8]) was -8.14%; in assay [1] (setting [9]), -11.3%; in assay [1] (setting [11]) it was -28.3%; in assay [1] (setting [10]), 0.324%. For the same compound, the Potency entry in the assay on astro was “inactive”. Also, the max response in assay [2] is 2.54% and 6.22% and -3.04%. Moreover, the compound was classed as inactive in assay [3].
For the compound `CC1(C)S[C@@H]2[C@H](N)C(=O)N2[C@H]1C(=O)O`, the activity, negative = cell killing in assay [1] (setting [4]) was -3.46%; in assay [1] (setting [5]), -7.3%; in assay [1] (setting [6]), -20.2%; in assay [1] (setting [7]), -24.1%. Also, the Potency entry in the assay with astro was “inactive”.
